Assay [1] in a line: BSK_LPS_PGE2: BioMAP Diversity Plus: LPS Assay for Prostaglandin E2 (PGE2) Biomarker Activity (AID 2283082). As to conditions: primary human HUVEC with PBMC; actives raise or lower the signal. A digest of the protocol: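 HUVEC plus PBMC co-culture stimulated with LPS; secreted PGE2 quantified by ELISA 24 h after chemical dosing. Activity fitted bidirectionally against DMSO as negative control and baseline; parallel SRB total-protein staining served as cytotoxicity check.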

Read-out in assay [2]: Tissue Factor, F3 (gene 2152)
In words: BSK_LPS_TissueFactor: BioMAP Diversity Plus: LPS Assay for Tissue Factor Biomarker Activity (AID 2283084). As to conditions: primary human HUVEC with PBMC; actives raise or lower the signal. A digest of the protocol:
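Human umbilical vein endothelial cells co-cultured with peripheral blood mononuclear cells were dosed and stimulated with LPS. Cell-surface CD142 was quantified by ELISA at 24 h. Activity was fitted bidirectionally against DMSO baseline.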

Read-out in assay [3]: Vascular cell adhesion molecule 1 (VCAM1), VCAM1 (gene 7412)
The experiment in a line: BSK_LPS_VCAM1: BioMAP Diversity Plus: LPS Assay for Vascular cell adhesion molecule 1 (VCAM1) Biomarker Activity (AID 2283086). As to conditions: primary human HUVEC with PBMC; actives raise or lower the signal. A digest of the protocol: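 Human umbilical vein endothelial cells co-cultured with peripheral blood mononuclear cells under LPS stimulation were exposed to test chemical for 24 h. VCAM-1 levels were then measured by ELISA, with bidirectional curve fitting relative to DMSO as negative control and baseline.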

Read-out in assay [4]: CD38, CD38 (gene 952)
In words: BSK_SAg_CD38: BioMAP Diversity Plus: SAg Assay for CD38 Biomarker Activity (AID 2283087). Particulars: primary human HUVEC with PBMC; actives raise or lower the signal. The essentials: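 Fluorescence ELISA of cell-surface CD38 served as the read-out, with either increase or decrease fitted against DMSO controls. Cells were a human umbilical vein endothelium plus PBMC co-culture under SEB/TSST-1 stimulation, measured 24 h after dosing.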

Read-out in assay [5]: CD40, CD40 (gene 958)
In words: BSK_SAg_CD40: BioMAP Diversity Plus: SAg Assay for CD40 Biomarker Activity (AID 2283088). Particulars: primary human HUVEC with PBMC; actives raise or lower the signal. The essentials: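 Human umbilical vein endothelial cells co-cultured with PBMC; CD40 levels measured by ELISA with fluorescence read-out 24 h after chemical dosing. Gain or loss of signal fitted bidirectionally against DMSO baseline.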

Read-out in assay [6]: CD69, CD69 (gene 969)
The experiment in a line: BSK_SAg_CD69: BioMAP Diversity Plus: SAg Assay for CD69 Biomarker Activity (AID 2283089).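 On AC50: cell surface CD69 protein quantified by ELISA with fluorescence detection.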 As to conditions: primary human HUVEC with PBMC; actives raise or lower the signal. The essentials: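 Endothelial/PBMC co-culture; chemical added; 24 h incubation; CD69 ELISA with fluorescence detection; bidirectional fit vs DMSO.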

Read-out in assay [7]: Monocyte Chemoattractant Protein-1 (MCP1), CCL2 (gene 6347)
The experiment in a line: BSK_SAg_MCP1: BioMAP Diversity Plus: SAg Assay for Monocyte Chemoattractant Protein-1 (MCP1) Biomarker Activity (AID 2283090). Particulars: primary human HUVEC with PBMC; actives raise or lower the signal. A digest of the protocol: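 MCP-1 levels in the endothelial–PBMC SAg co-culture were quantified by ELISA at 24 h post-dosing; both increases and decreases versus DMSO scored. Cytotoxicity monitored by SRB total protein in parallel cultures.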

Read-out in assay [8]: E-selectin (Homo sapiens) (UniProt P16581)
The experiment in a line: BSK_SAg_Eselectin: BioMAP Diversity Plus: SAg Assay for Eselectin Biomarker Activity (AID 2283091). Particulars: primary human HUVEC with PBMC; actives raise or lower the signal. A digest of the protocol: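 HUVEC co-cultured with PBMC, compound dosed then read at 24 h; E-selectin measured by ELISA. Activity fitted bidirectionally against DMSO as negative control and baseline.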

Read-out in assay [9]: Monokine induced gamma interferon (MIG), CXCL9 (gene 4283)
In words: BSK_SAg_MIG: BioMAP Diversity Plus: SAg Assay for Monokine induced gamma interferon (MIG) Biomarker Activity (AID 2283092). As to conditions: primary human HUVEC with PBMC; actives raise or lower the signal. The essentials:
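Measures CXCL9 protein by ELISA in a human vascular primary-cell co-culture (umbilical vein endothelium with PBMC) 24 h after chemical addition. Activity is scored up or down from the DMSO control.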

Assay [10] in a line: BSK_SAg_PBMCCytotoxicity: PBMC Cytotoxicity Assessment in the BioMAP Diversity Plus: SAg Assay (AID 2283093).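 Further: PBMC viability measured as Alamar Blue reduction fluorescence at 546/580 nm; fitted both ways against DMSO so a hit may be loss or gain of signal.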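 On AC50: PBMC superantigen activated with SEB plus TSST-1 one hour after compound addition.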 As to conditions: primary human HUVEC with PBMC. A digest of the protocol:
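HUVEC/PBMC co-culture; PBMC exposed to chemical 1 h before SEB and TSST-1 activation (20 ng/mL each), incubated 90 h, then Alamar Blue 6 h, fluorescence 546/580 nm. Bidirectional fit versus DMSO baseline.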

Read-out in assay [11]: Interleukin-8 (IL8), CXCL8 (gene 3576)
The experiment in a line: BSK_SAg_IL8: BioMAP Diversity Plus: SAg Assay for Interleukin-8 (IL8) Biomarker Activity (AID 2283094). Particulars: primary human HUVEC with PBMC; actives raise or lower the signal. The essentials: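 Human umbilical vein endothelial cells co-cultured with peripheral blood mononuclear cells; IL-8 measured by ELISA 24 h after chemical dosing. Bidirectional concentration-response fitting used DMSO as negative control and activity baseline.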

Assay [12] is described as follows: BSK_SAg_Proliferation: Cell Proliferation Assessment in the BioMAP Diversity Plus: SAg Assay (AID 2283095).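 Further: relative cell number as total protein by SRB absorbance in sub-confluent culture.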 As to conditions: primary human HUVEC with PBMC. A digest of the protocol:
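Human umbilical vein endothelial cells co-cultured with peripheral blood mononuclear cells; total protein measured by sulforhodamine B staining (0.1% SRB after 10% TCA fixation), absorbance at 560 nm, at 96 h. Bidirectional fit against DMSO baseline.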

Assay [13] in a line: BSK_SAg_SRB: Viability Assessment in the BioMAP Diversity Plus: SAg Assay (AID 2283096).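 Further: cells read one day after compound addition; hits may be either gain or loss of signal compared with DMSO.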 As to conditions: primary human HUVEC with PBMC. A digest of the protocol:
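Human umbilical vein endothelial cells co-cultured with PBMC, read 24 h after compound dosing. Total protein measured by sulforhodamine B staining (0.1% SRB after 10% TCA fixation, absorbance 560 nm); bidirectional fit versus DMSO baseline.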

Read-out in assay [14]: Tumor necrosis factor (Homo sapiens) (UniProt P01375)
The experiment in a line: BSK_LPS_TNFa: BioMAP Diversity Plus: LPS Assay for Tumour Necrosis Factor alpha (TNFa) Biomarker Activity (AID 2283085). As to conditions: primary human HUVEC with PBMC; actives raise or lower the signal. A digest of the protocol:
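Human umbilical vein endothelial cells co-cultured with PBMC were exposed to test chemical and TNFa measured by ELISA 24 h after dosing. Bidirectional curve fitting was done relative to DMSO as negative control and baseline.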

Assay [15] has as its target human CYP2C9, CYP2C9 (gene 1559) (UniProt P11712). The experiment in a line: NVS_ADME_hCYP2C9: NovaScreen (NVS) CYP450-related Enzyme Activity (ADME) Assay for human CYP2C9 (AID 2283108; active means hit-call score of the fitted dose curve at least 0.9, where 1 is the maximum). The essentials:
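Recombinant human CYP2C9 expressed in SF9 cells, fluorogenic substrate, fluorescence read 0.75 h after dosing. Chemicals first run in duplicate at 10 uM, with actives followed in concentration series; loss of signal versus acetonitrile baseline.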

Read-out in assay [16]: Macrophage colony-stimulating factor (MCSF), CSF1 (gene 1435)
The experiment in a line: BSK_LPS_MCSF: BioMAP Diversity Plus: LPS Assay for Macrophage colony-stimulating factor (MCSF) Biomarker Activity (AID 2283083). Particulars: primary human HUVEC with PBMC; actives raise or lower the signal. The essentials:
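Human umbilical vein endothelial cells co-cultured with peripheral blood mononuclear cells were exposed to compound for 24 h. M-CSF levels were measured by ELISA, and bidirectional curve fitting used DMSO as the negative control and baseline.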

Where “and” joins values, the source holds several entries; their conditions need not be identical. Equal entries are not always repeated. Results filed as inconclusive are left out. More than one record can exist for a structure, and the calls need not agree. Calls of active or inactive are those of the source. How the source made its calls, unless noted: active means hit-call score of the fitted dose curve at least 0.9, where 1 is the maximum; inactive means score below 0.9.

E-selectin (Homo sapiens), sequence (P16581 whole entry, looked up): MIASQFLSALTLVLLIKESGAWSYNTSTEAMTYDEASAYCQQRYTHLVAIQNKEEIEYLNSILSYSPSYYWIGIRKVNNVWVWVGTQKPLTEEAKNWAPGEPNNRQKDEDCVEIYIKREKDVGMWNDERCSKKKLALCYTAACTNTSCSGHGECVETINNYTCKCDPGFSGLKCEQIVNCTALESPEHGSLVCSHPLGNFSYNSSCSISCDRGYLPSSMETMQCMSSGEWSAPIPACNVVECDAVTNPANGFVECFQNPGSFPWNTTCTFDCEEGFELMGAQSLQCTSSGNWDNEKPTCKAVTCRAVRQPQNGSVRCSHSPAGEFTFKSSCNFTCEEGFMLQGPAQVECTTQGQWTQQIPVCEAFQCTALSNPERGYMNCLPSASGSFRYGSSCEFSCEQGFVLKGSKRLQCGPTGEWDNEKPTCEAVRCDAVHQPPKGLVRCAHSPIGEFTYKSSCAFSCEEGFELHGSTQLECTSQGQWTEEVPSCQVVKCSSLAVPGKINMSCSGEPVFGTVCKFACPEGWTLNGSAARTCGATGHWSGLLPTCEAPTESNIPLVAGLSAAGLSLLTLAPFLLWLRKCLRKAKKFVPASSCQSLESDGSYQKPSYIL
Tumor necrosis factor (Homo sapiens), sequence (P01375 whole entry, looked up): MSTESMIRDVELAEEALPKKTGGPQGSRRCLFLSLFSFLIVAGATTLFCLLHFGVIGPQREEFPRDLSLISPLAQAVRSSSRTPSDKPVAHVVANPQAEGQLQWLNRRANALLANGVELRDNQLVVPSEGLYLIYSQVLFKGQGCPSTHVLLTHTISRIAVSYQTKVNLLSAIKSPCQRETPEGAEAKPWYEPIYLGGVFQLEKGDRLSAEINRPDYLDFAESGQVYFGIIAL
human CYP2C9, CYP2C9 (gene 1559), sequence (P11712 whole entry, looked up): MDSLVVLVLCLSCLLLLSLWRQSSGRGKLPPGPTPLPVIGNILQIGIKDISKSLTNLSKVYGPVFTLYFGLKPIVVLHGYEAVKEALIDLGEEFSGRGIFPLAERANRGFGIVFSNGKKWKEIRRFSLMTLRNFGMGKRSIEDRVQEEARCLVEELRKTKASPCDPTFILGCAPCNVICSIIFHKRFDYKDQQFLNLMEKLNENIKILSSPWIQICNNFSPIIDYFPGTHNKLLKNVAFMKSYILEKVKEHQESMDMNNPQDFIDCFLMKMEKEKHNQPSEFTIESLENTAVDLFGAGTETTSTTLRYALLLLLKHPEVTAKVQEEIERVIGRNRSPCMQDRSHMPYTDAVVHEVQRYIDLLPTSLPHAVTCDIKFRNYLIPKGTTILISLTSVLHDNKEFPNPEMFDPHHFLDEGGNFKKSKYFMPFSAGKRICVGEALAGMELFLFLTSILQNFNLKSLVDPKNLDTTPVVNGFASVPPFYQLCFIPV

With `CCCCCCC(CO)CCCC` (stereo unspecified), the result in assay [1], in [2], in assay [3], in assay [4], in [5] and in [6] was inactive. The outcome in [7], in [8], in assay [9], in [10], in assay [11] and in [12] was inactive. Moreover, the result in [13] was inactive. Also, the AC50 (in general, the concentration giving half of the maximal activity seen) in [12] is 37.3 µM (active).
Take `C=C(C)[C@H]1CC=C(C)C(=O)C1`: the outcome in assay [1], in assay [2], in assay [14], in assay [3], in assay [4] and in assay [5] was inactive. For the same compound, the result in [6], in assay [7], in [8], in assay [9], in assay [10] and in assay [11] was inactive. Moreover, the result in assay [12] and in assay [13] was inactive. For the same compound, in assay [15], the AC50 is 0.597 µM (active).
With `C=C(C)C(=O)OCCOCCOCCOC(=O)C(=C)C`, the result in [1], in assay [16], in assay [2], in assay [3], in [4] and in assay [5] was inactive. Further, the outcome in [6], in [7], in assay [8], in assay [9], in assay [10] and in assay [11] was inactive. In addition, the outcome in [12] and in assay [13] was inactive.
Regarding `CC1(C)CCC[C@]2(C)[C@H]3CCO[C@]3(C)CC[C@@H]12`, the outcome in assay [1], in assay [2], in assay [14], in assay [3], in [4] and in assay [5] was inactive. Further, the outcome in assay [6], in assay [7], in assay [8], in assay [9], in assay [11] and in assay [13] was inactive. Besides, the AC50 was 36.6 µM (active) in assay [5]; 26.4 µM (active) in assay [8]; 31.8 µM (active) and 33.4 µM (active) in [10]; 33.6 µM (active) and 32.7 µM (active) in assay [12].
As to `Clc1cc(Cl)c(-c2c(Cl)c(Cl)cc(Cl)c2Cl)cc1Cl`, the result in assay [1], in [2], in [7], in assay [9] and in [13] was inactive. Besides, the AC50 in assay [16] is 1.98 µM (active); in [3], 3.5 µM (active); in assay [4], 15.6 µM (active); in [5], 16.3 µM (active); in assay [6], 10 µM (active); in assay [8], 14.9 µM (active). The concentration at half-maximal activity (AC50) in assay [10] was 17.4 µM (active); in assay [11] it was 10 µM (active); in assay [12], 14.3 µM (active).
For the compound `CC(=O)c1c(C)c([N+](=O)[O-])c(C(C)(C)C)c([N+](=O)[O-])c1C`, the outcome in [1], in [16], in [2], in [3], in assay [4] and in assay [5] was inactive. Moreover, the result in assay [6], in assay [7], in assay [8], in assay [9], in assay [10] and in assay [11] was inactive. For the same compound, the outcome in assay [12] and in [13] was inactive.
As to `c1ccc2cc(Nc3ccc(Nc4ccc5ccccc5c4)cc3)ccc2c1`, the outcome in assay [1], in assay [2], in assay [14], in assay [3], in [4] and in [5] was inactive. For the same compound, the outcome in [6], in [7], in [8], in assay [9], in assay [10] and in assay [11] was inactive. The outcome in [12] and in assay [13] was inactive.

The values are drawn from PubChem BioAssay (EPA / NIEHS).
